# From PubChem BioAssay (Tox21)
# Results filed as inconclusive are left out. Values without a mark were called inactive. Calls follow the shape of the full dose curve.
# Test: p53 small molecule agonists, cell-based qHTS assay with human liver microsomes (AID 1963577);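 also: p53 response element beta-lactamase reporter cells with liver microsomes plus NADPH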
# Conditions: HCT-116 p53RE-bla with human liver microsomes, ratio, 16 h; series mostly up to 66 µM; activation: at the top concentration
# From the text: National Center for Advancing Translational Sciences [NCATS]
# Division of Preclinical Innovation [DPI]
# U.S. Environmental Protection Agency [EPA]
# National Institutes of Environmental Health Sciences [NIEHS]
# National Toxicology Program [NTP]
# U.S. Food and Drug Administration [FDA]
# p53, a tumor suppressor protein, is activated following cellular insult, including DNA damage and other cellular stresses. The activation of p53 regulates cell fate by inducing DNA repair, cell cycle arrest, apoptosis, or cellular senescence. The activation of p53, therefore, is a good indicator of DNA damage and other cellular stresses. […] The activation of the reporter gene under culture conditions can be detected by fluorescence intensity.
# Tox21 Assay Protocol Summary:
# The p53RE-bla cells were dispensed at 4,000cells/3ul/well in 1536-well black-clear bottom plates. After the assay plates were incubated at 37 C, 5% CO2 incubator for 5 hours, 23 nL of compounds dissolved in DMSO, positive controls or DMSO only was transferred to the assay plate. Following compound addition, 3 uL of human liver microsomes (XenoTech, Kansas City, KS) at final concentration of 0.5 mg/mL and 1uL of Beta-Nicotinamide adenine dinucleotide 2-phosphate (NADPH) at final concentration of 0.5 mg/mL were transferred to the assay plate. The plates were incubated at 37 C for 16 hours. 1 uL of LiveBLAzer detection mixture was added to each well and the plates were incubated at room temperature in the dark for 2 h.
# % is scaled to controls: 0 for no effect and ±100 for the full control effect.
row,Structure (SMILES),activation
1,CC(C)(O)c1ccc(CNC(=O)c2cccnc2Oc2ccc(F)cc2)cc1,-19.4%
2,NC1CCN(c2cccc(Cl)n2)CC1,1.99% [at 30.3 µM]
3,CCOc1nc2cccc(C(=O)O)c2n1Cc1ccc(-c2ccccc2-c2nn[nH]n2)cc1,0.165% [at 30.3 µM]
4,CCCCCCCC/C=C\CCCCCCCCCCCC(=O)O,0.171%
5,CCC(C)CCCC(C)(C)O (stereo not given),-3.29%
6,CO[C@@]1(NC(=O)CSCC#N)C(=O)N2C(C(=O)O)=C(CSc3nnnn3C)CS[C@@H]21,0.652% [at 30.3 µM]
7,BrC/C=C/CBr,-4.84% [at 13.5 µM]
8,CCc1ccc(CC)cc1,-3.17%
9,O=C1c2cccc(O)c2C(=O)c2c(O)cc(CO)cc21,-0.431%
10,CN1CCOC(c2ccccc2)c2ccccc2C1 (stereo not given),6.53% [at 30.3 µM]
11,ClCCl,0.742%
12,Nc1cccc(S(=O)(=O)O)c1,0.279%
13,CC(=O)NC(=O)c1ccccc1O,-0.724% [at 30.3 µM]
14,CC1(C)CC(OC(=O)CCCCCCCCC(=O)OC2CC(C)(C)NC(C)(C)C2)CC(C)(C)N1,1.98% [at 13.5 µM]
15,O=C1OC(=O)c2cc([N+](=O)[O-])ccc21,-1.25%
16,CCCCCCCCCC=O,-6.45%
17,O=C(O)c1cccc(O)c1,1.44%
18,CCN(CC)CCOCCOC(=O)C1(c2ccccc2)CCCC1,0.385% [at 30.3 µM]
19,CC(=O)c1ccc(C(C)=O)cc1,2.46%
20,CC(COC(C)(C)C)OCCCO (stereo not given),2.72%

row,Structure (SMILES),activation
1,C=CCn1c(=O)n([C@@H]2O[C@H](CO)[C@@H](O)[C@H]2O)c2nc(N)[nH]c(=O)c21,-1.13% [at 30.3 µM]
2,CCCCCCCCCOC(=O)c1ccccc1C(=O)OCCCCCCCCC,-2.29%
3,O=C=Nc1cccc(C(F)(F)F)c1,0.417%
4,CCCCC(=O)O[C@]1(C(=O)CO)CC[C@H]2[C@@H]3CCC4=CC(=O)CC[C@]4(C)[C@H]3[C@@H](O)C[C@@]21C,-10.9% [at 30.3 µM]
5,CCCCCCCCCCCCCCCCCCO,1.1% [at 30.3 µM]
6,CN(C)CCN1CCOCC1,0.442%
7,Cc1cccc([N+](=O)[O-])c1C(=O)O,0.929%
8,COc1cc2[nH]c(=O)[nH]c(=O)c2cc1OC,-3.44% [at 30.3 µM]
9,O=Cc1ccccc1[N+](=O)[O-],12.6%
10,C[Si]1(C)O[Si](C)(C)O[Si](C)(C)O1,3.81%
11,C=C(C)C(=O)OC1CC(C)CC(C)(C)C1 (stereo not given),-3.8%
12,Oc1c(Br)cc(Br)c2cccnc12,-12.4% [at 30.3 µM]
13,O=C(O)c1cc(O)c2ccccc2c1O,-7.57%
14,CC1c2ccccc2CN1NC(=O)c1ccc(Cl)c(S(N)(=O)=O)c1 (stereo not given),8.01% [at 30.3 µM]
15,CCN1CCC[C@H]1CNC(=O)c1cc(S(N)(=O)=O)ccc1OC,-2.83% [at 30.3 µM]
16,O=C(O)c1c(Cl)cccc1Cl,1.01%
17,Cn1c(=O)[nH]c2ncn(C)c2c1=O,-2.52%
18,CCOC(=O)c1ncn2c1CN(C)C(=O)c1cc(F)ccc1-2,-0.635% [at 30.3 µM]
19,CC(C)Cc1ccc(C(C)C(=O)OCc2ccccn2)cc1 (stereo not given),0.718% [at 30.3 µM]
20,CC(C)(C)NCC(O)c1cc(O)cc(O)c1 (stereo not given),-4.57% [at 30.3 µM]
